The source of these data is PubChem BioAssay (NCATS).

Inconclusive results are not listed. Active and inactive are the calls of the source. Unless noted, the call rests on the fitted dose curve.

Assay [1] deals with Estrogen receptor (Homo sapiens) (UniProt P03372). The assay is described as follows: qHTS assay for small molecule antagonists of estrogen receptor alpha signaling (AID 588513; active means well fitted curve in the direction sought with a large enough effect in the signal ratio, with a control signal flat, not every such curve was filed as active; the % refers to the signal ratio; further: on the % scale 0 is the no-effect control and ±100 the full control effect). In outline: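 Antagonist mode: inhibition of 0.5 nM 17-beta-estradiol-driven beta-lactamase reporter in HEK 293 ER-alpha-UAS-bla cells, 18 h at 37C, CCF4 readout after 2 h at RT. Normalised to estradiol and DMSO; titration fitted to Hill.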
A general note: qHTS replaces the single test concentration by a dilution series.

In assay [2] the target is Peroxisome proliferator-activated receptor delta (Homo sapiens) (UniProt Q03181). The assay is described as follows: qHTS assay for small molecule agonists of peroxisome proliferator-activated receptor delta signaling (AID 588534).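 Further: 0% = DMSO basal wells and 100% = positive control agonist at 10 µM.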 Put shortly:
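Fluorescence from CCF4 substrate cleavage by beta-lactamase reporter, read 2 hrs at RT, measured agonist activity. Compounds were tested with 18 hrs exposure at 37 C. Concentration-response data fitted to Hill equation.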

The target of assay [3] is Peroxisome proliferator-activated receptor gamma (Homo sapiens) (UniProt P37231). The assay is described as follows: qHTS assay for small molecule agonists of peroxisome proliferator-activated receptor gamma signaling (AID 588536; active means well fitted curve in the direction sought with a large enough effect in the signal ratio, with a control signal flat, not every such curve was filed as active; the % refers to the signal ratio;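 further: 0% = DMSO basal wells and 100% = rosiglitazone at 2 µM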). Put shortly:
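GeneBLAzer PPAR-gamma-UAS-bla HEK293 cells in 1% charcoal/dextran-treated FBS medium were treated 16 h at 37 C with compounds. Beta-lactamase activity was read by CCF4 ratio (460/530 nm). Response was normalized to 2 uM rosiglitazone (100%) and DMSO, then Hill-fitted for EC50 and efficacy.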

Assay [4] has the same target. The assay is described as follows: qHTS assay for small molecule antagonists of peroxisome proliferator-activated receptor gamma signaling (AID 588537; active means well fitted inhibition curve with a large enough effect in the signal ratio, with a control signal flat, not every such curve was filed as active; the % refers to the signal ratio;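 further: reporter cells co-stimulated with 50 nM rosiglitazone agonist during compound treatment; % of control where 0% means no effect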). In outline: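 We seeded GeneBLAzer HEK293 reporter cells at 3000 per well, allowed 6-6.5 h attachment at 37 C, then co-treated with test compound titrations and 50 nM rosiglitazone overnight (16 h). Inhibition was quantified from 460/530 nm emission ratios.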

The target in assay [5] is Vitamin D3 receptor (Homo sapiens) (UniProt P11473). The assay is described as follows: qHTS assay for small molecule antagonists of vitamin D receptor signaling (AID 588541).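 Further: receptor activated by calcitriol during compound treatment; series mostly up to about 77 µM; on the % scale 0 is the no-effect control and ±100 the full control effect.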 In outline: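 VDR-UAS-bla HEK293T cells (2000/well, 2% charcoal-stripped FBS) were treated with titrated compounds plus 1-alpha,25-dihydroxyvitamin D3 (50 nM or 3 nM final) for 16 h at 37 C. CCF4 beta-lactamase fluorescence was read; Hill fits gave IC50.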

Assay [6] can be described thus: qHTS assay for small molecule agonists of retinoid X receptor alpha signaling (AID 588544).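 On activation: 0% = DMSO basal wells and 100% = reference agonist.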 The note with it: HEK293T RXRa-UAS-bla, beta-lactamase reporter, 18 h; 530 nm emission.
Assay [7] addresses Retinoic acid receptor RXR-alpha (Homo sapiens) (UniProt P19793). Described as above.
The target in assay [8] is Thyroid hormone receptor beta (Homo sapiens) (UniProt P10828). The assay is described as follows: qHTS assay for small molecule agonists of thyroid hormone receptor beta signaling (AID 588545).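 Further: 0% = DMSO only and 100% = 10 nM T3.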 Put shortly:
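Efficacy and EC50 values derive from Hill fits of qHTS titration data, normalized to 10 nM T3 and DMSO-only wells. HEK 293 reporter cells were stimulated for 18 hrs at 37 C, with beta-lactamase activity measured by CCF4 fluorescence.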

Assay [9] has the same target. Kind of assay: qHTS assay for small molecule antagonists of thyroid hormone receptor beta signaling (AID 588547; active means well fitted inhibition curve with a large enough effect in the signal ratio, with a control signal flat, not every such curve was filed as active; the % refers to the signal ratio;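 further: cells stimulated with 0.4 nM T3 agonist during compound exposure; series mostly up to about 77 µM; on the % scale 0 is the no-effect control and ±100 the full control effect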). The settings on record: TR-UAS-bla HEK293, beta-lactamase ratio, antagonist mode, 18 h. In outline: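 TR-UAS-bla GripTite HEK293 cells in 2% charcoal/dextran FBS medium were preincubated 4 h at 37 C, given compound (0.59 nM to 92 uM) plus 0.4 nM T3 (final) for 18 h, then CCF4 for 2 h at RT; Hill fit gave IC50.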

Assay [10] can be described thus: qHTS assay for small molecule activators of the p53 signaling pathway (AID 651743; active means well fitted activation curve with a large enough effect in the signal ratio, not every such curve was filed as active; the % refers to the signal ratio; further: series mostly up to about 92 µM; % of control where 0% means no effect). The note with it: HCT-116 p53RE-bla, beta-lactamase FRET ratio, 16 h; activation: stronger effect = higher value. In outline: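 Cell-based beta-lactamase reporter (p53 response elements, HCT-116 background). After a 5-hour preincubation, cells received compound for 16 hours at 37 C; substrate development ran 2 hours at room temperature.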

Assay [11] in a line: qHTS assay for environmental chemicals that activate the Aryl hydrocarbon Receptor (AhR) signaling pathway (AID 651777; active means well fitted curve in the direction sought with a large enough effect; an effect the other way counts as inactive or inconclusive; further: % of control where 0% means no effect; nearly all actives have a fitted effect of over 15% in size). The settings on record: 1A2-DRE human hepatoma cells, luciferase, 24 h; activation: stronger effect = higher value. In outline: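 1A2-DRE human hepatoma reporter line; 1,200 cells/well; cmpd or DMSO 24 h, 37 C/5% CO2; One-Glo 30 min RT; luciferase lum.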
Assay [12] concerns the target Peroxisome proliferator-activated receptor alpha (Homo sapiens) (UniProt Q07869). Kind of assay: qHTS assay for small molecule agonists of the peroxisome proliferator-activated receptor alpha (PPARalpha) signaling pathway (AID 651778; active means well fitted curve in the direction sought with a large enough effect; an effect the other way counts as inactive or inconclusive; further: % of control where 0% means no effect). The settings on record: PathHunter PPARalpha complementation, chemiluminescence, 6 h; max response: stronger effect = higher value. Put shortly:
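Cells plated at 2,000/well and held overnight at 37 C, 5% CO2, then compound added by pin tool for 6 hr; after PathHunter detection reagent and 60 min at room temperature, chemiluminescence from enzyme complementation was read.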

Assay [13] can be described thus: qHTS assay for small molecule agonists of the antioxidant response element (ARE) signaling pathway measured by Nrf2-dependant transcriptional activity (AID 720636; active means well fitted curve in the direction sought with a large enough effect in the repeat runs; an effect the other way counts as inactive or inconclusive;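 further: HepG2 cells with an ARE-driven luciferase reporter; % of control where 0% means no effect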). In outline:
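Cells: ARE-luc HepG2 with Nrf2-responsive luciferase. Medium contained 1% dialyzed FBS. Compound exposure lasted 16 hr at 37 C and 5% CO2, followed by ONE-Glo luciferase detection.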

Assay [14] is described as follows: qHTS assay for small molecule agonists of the antioxidant response element (ARE) signaling pathway measured by Nrf2-dependant transcriptional activity - cell viability counter screen (AID 720653; active means well fitted curve in the direction sought with a large enough effect in the repeat runs; an effect the other way counts as inactive or inconclusive; further: on the % scale 0 is the no-effect control and ±100 the full control effect). The settings on record: ARE-bla HepG2 viability, CellTiter-Glo ATP luminescence, 16 h; max response: stronger effect = lower value. Put shortly:
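ARE-bla HepG2 cells (2,000/well) rested 5 hrs at 37C/5% CO2, then exposed to compounds in DMSO for 16 hrs. Viability was read in the same wells as intracellular ATP by luminescence, 30 min at room temperature after reagent addition.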

Assay [15] is described as follows: qHTS assay for cell viability of HEK293 cells (AID 743288; active means well fitted curve in the direction sought with a large enough effect; an effect the other way counts as inactive or inconclusive; further: on the % scale 0 is the no-effect control and ±100 the full control effect; nearly all actives have a fitted effect of over 50% in size). The settings on record: ATP luminescence (CellTiter-Glo), 18 h; max response: stronger effect = lower value. Put shortly: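 Total intracellular ATP, measured with a luciferase-coupled reagent, indicates the number of viable HEK293 cells. Exposure to test chemicals lasts 18 h at 37 C in 1,536-well format at 2,000 cells/well.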

Assay [16] deals with Nuclear receptor subfamily 1 group I member 2 (Rattus norvegicus) (UniProt Q9R1A7). The assay is described as follows: qHTS assay for small molecule activators of the rat pregnane X receptor (rPXR) signaling pathway (AID 651751; call rule not given here; further: 0% is about no effect). The settings on record: rPXR reporter cells, luciferase (One-Glo), 24 h.
Assay [17] has as its target Estrogen receptor (Homo sapiens) (UniProt P03372). The assay is described as follows: qHTS assay for small molecule agonists of estrogen receptor alpha signaling (AID 588514).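 Further: 0% = vehicle only and 100% = reference agonist; nearly all actives have a fitted effect of over 70% in size.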 Put shortly: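 Cells were plated at 5000/well, incubated 4 hrs at 37 C, dosed with compound titration series, incubated 18 hrs at 37 C, loaded with CCF4 dye for 2 hrs at RT, then fluorescence was read.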

The nature of assay [18]: qHTS assay for small molecule antagonists of retinoid X receptor alpha signaling (AID 588546; active means well fitted inhibition curve with a large enough effect in the signal ratio, with a control signal flat, not every such curve was filed as active; the % refers to the signal ratio). The settings on record: HEK293T RXRa-UAS-bla, beta-lactamase ratio, antagonist mode; measured here: W530 green channel, cytotoxicity proxy. Put shortly: (§1)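 Beta-lactamase reporter inhibition, read as CCF4 fluorescence ratio (ex 405, em 460/530 nm) after 2 h at RT. HEK293T UAS-bla cells, 2500/well, were stimulated with 9-cis-RA at 500 or 100 nM final alongside test compound for 18 h at 37 C.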

In assay [19] the target is Retinoic acid receptor RXR-alpha (Homo sapiens) (UniProt P19793). Described as above. The note with it: HEK293T RXRa-UAS-bla, beta-lactamase ratio, antagonist mode. Put shortly:
as §1

Assay [20] can be described thus: qHTS assay for cell viability of the p53RE-bla HCT-116 cell line (AID 743292; active means well fitted curve in the direction sought with a large enough effect; an effect the other way counts as inactive or inconclusive; further: on the % scale 0 is the no-effect control and ±100 the full control effect; nearly all actives have a fitted effect of over 55% in size). Put shortly:
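HCT-116 p53RE-bla cells seeded 4,000/well; 5 h at 37 C; compound (DMSO) added; 16 h at 37 C; CellTiter-Glo added, 30 min RT; luminescence read.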

Chain of Retinoic acid receptor RXR-alpha (Homo sapiens) (P19793 whole entry, looked up): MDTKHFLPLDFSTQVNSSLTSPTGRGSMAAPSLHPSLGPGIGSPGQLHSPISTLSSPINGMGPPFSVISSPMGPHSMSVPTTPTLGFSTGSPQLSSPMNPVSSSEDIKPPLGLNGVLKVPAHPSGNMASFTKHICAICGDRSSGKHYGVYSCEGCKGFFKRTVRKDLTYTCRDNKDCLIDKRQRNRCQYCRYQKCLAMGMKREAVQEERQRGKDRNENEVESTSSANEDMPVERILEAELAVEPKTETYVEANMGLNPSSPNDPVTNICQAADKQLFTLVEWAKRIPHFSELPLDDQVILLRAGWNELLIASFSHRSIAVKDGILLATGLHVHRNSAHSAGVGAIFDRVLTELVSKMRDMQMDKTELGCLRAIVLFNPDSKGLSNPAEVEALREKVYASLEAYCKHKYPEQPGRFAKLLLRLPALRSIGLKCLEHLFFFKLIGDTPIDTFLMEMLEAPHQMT
Chain of Peroxisome proliferator-activated receptor gamma (Homo sapiens) (P37231 whole entry, looked up): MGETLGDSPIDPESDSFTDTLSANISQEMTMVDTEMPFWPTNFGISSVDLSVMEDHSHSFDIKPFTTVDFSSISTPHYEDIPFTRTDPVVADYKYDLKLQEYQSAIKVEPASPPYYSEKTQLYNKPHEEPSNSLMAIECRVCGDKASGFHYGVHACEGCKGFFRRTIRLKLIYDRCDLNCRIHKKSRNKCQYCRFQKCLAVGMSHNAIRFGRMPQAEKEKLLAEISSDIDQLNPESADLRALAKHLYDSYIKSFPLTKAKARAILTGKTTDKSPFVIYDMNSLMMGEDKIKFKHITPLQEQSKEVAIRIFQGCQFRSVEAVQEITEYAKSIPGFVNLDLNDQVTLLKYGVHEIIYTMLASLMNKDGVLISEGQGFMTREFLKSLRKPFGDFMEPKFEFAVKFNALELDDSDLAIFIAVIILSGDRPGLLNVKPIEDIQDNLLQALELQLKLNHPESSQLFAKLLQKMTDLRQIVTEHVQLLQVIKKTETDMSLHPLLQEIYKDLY
Chain of Estrogen receptor (Homo sapiens) (P03372 whole entry, looked up): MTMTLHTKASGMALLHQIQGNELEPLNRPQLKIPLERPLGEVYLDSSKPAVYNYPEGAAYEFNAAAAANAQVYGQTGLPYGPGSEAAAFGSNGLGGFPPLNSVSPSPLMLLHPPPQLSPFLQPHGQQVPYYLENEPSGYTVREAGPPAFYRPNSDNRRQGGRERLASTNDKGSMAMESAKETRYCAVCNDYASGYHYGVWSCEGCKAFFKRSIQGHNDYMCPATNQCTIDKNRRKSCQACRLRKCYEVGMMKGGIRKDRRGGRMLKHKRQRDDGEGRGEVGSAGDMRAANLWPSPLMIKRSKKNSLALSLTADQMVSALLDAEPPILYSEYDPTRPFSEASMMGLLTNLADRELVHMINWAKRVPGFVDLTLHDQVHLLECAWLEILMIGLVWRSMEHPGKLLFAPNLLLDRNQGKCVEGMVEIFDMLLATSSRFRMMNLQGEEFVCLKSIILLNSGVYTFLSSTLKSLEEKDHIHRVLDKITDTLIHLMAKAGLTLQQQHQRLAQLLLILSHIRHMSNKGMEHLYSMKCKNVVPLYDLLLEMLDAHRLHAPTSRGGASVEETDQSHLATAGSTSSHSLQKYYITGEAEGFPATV
Chain of Nuclear receptor subfamily 1 group I member 2 (Rattus norvegicus) (Q9R1A7 whole entry, looked up): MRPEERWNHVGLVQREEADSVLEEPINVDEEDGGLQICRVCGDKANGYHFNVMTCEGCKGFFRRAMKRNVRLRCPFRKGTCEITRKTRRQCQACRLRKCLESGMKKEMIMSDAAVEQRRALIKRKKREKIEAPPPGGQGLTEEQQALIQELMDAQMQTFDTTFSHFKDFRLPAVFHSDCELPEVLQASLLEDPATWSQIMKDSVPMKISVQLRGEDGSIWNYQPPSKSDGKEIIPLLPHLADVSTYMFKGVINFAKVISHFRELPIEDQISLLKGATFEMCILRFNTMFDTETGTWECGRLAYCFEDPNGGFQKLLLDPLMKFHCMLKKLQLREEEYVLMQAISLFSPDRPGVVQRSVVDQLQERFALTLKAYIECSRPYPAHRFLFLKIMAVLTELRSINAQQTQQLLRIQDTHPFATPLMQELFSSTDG
Chain of Thyroid hormone receptor beta (Homo sapiens) (P10828 whole entry, looked up): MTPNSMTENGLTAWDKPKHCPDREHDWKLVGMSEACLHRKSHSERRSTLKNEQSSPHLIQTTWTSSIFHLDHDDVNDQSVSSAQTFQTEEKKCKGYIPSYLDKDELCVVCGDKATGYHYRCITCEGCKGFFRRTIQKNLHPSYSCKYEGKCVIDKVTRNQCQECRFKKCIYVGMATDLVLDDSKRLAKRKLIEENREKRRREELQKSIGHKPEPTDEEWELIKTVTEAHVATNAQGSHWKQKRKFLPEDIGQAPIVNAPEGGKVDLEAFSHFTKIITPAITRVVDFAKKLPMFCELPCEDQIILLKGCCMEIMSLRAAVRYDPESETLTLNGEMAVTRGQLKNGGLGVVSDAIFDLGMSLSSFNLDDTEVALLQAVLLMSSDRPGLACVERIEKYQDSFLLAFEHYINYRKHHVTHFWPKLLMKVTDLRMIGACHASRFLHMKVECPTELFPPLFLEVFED
Chain of Peroxisome proliferator-activated receptor alpha (Homo sapiens) (Q07869 whole entry, looked up): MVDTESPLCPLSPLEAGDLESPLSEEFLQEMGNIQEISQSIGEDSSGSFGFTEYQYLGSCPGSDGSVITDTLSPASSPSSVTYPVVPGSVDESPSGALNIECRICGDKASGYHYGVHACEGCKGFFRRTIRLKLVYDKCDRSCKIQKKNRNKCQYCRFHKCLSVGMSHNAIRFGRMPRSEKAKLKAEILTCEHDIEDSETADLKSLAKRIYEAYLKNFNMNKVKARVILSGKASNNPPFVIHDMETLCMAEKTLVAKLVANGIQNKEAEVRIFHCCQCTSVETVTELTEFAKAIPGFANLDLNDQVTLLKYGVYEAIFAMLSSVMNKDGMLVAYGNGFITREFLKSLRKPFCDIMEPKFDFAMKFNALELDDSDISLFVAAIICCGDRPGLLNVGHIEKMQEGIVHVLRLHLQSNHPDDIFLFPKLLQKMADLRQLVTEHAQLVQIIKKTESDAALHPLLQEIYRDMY
Chain of Vitamin D3 receptor (Homo sapiens) (P11473 whole entry, looked up): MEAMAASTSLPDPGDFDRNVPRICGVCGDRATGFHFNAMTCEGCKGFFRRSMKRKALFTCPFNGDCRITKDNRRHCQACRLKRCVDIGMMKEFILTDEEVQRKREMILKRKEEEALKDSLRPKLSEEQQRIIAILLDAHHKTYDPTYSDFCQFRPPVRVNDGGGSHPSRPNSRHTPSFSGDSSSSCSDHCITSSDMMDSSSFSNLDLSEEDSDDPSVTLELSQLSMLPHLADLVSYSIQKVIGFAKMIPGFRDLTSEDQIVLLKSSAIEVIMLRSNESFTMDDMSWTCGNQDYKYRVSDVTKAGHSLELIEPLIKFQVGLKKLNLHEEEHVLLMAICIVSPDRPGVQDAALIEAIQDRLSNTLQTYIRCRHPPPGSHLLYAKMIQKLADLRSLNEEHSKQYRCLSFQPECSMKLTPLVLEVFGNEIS
Chain of Peroxisome proliferator-activated receptor delta (Homo sapiens) (Q03181 whole entry, looked up): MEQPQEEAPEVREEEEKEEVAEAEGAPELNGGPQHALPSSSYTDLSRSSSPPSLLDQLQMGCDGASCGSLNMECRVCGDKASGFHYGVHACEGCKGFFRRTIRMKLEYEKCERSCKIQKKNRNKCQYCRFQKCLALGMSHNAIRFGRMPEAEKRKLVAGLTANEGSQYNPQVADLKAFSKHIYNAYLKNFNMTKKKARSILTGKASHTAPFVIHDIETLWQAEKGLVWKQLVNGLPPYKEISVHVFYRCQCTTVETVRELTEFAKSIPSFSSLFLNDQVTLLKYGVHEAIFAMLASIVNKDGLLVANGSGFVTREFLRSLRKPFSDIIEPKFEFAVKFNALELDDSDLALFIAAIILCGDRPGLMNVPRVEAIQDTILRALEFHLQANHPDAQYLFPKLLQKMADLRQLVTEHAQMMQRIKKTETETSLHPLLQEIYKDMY

With `Cc1cc(C)nc(NC(=O)NS(=O)(=O)c2ccccc2C(=O)OC2COC2)n1`, the Potency entry in assay [1], in assay [3], in [4], in [5], in assay [7] and in [8] was “inactive” in each case. Besides, the Potency result in assay [13] is “inactive”. Besides, the compound was classed as inactive in assay [2]. In addition, the max response is -3.21% in [6]; -2.96% (inactive) in assay [12]; 18% (inactive) in assay [14]; 8.1% (inactive) in [15]; -3.04% (inactive) in [16]. The activity change % (negative = inhibition) in assay [9] was 4.53% (inactive). Besides, the figures for the activation in assay [10] and in [11] were 1.69% (inactive) and -0.244% (inactive), respectively.

In the case of `CC1(C)Cc2cccc(O)c2O1`, the Potency result in assay [1], in assay [17], in assay [4], in [5], in [7] and in assay [8] was “inactive” in each case. The Potency result in assay [13] and in assay [20] was “inactive” in each case. Moreover, the max response in [6] was -1.21%; in assay [18] it was -5.33%; in assay [19], -3.15% (inactive); in [12], -0.718% (inactive); in assay [14], 7.61% (inactive); in assay [15], 4.44% (inactive). The max response in [16] was 1.61% (inactive). For the same compound, in assay [9], the activity change % (negative = inhibition) is -2.82% (inactive). Also, the activation in [11] was 0.293% (inactive).

With `CCNc1nc(NCC)nc(SC)n1`, the Potency result in assay [1], in [17], in [3], in [5], in assay [7] and in [8] was “inactive” throughout. The Potency entry in assay [13] and in assay [20] was “inactive” throughout. In addition, the max response in assay [6] was -4.09%; in assay [18], -14%; in assay [19], -3.26% (inactive); in assay [12] it was 0.186% (inactive); in assay [14], 8.18% (inactive); in [15], -5.22% (inactive). Also, the max response in assay [16] was 1.83% (inactive). Also, the activity change % (negative = inhibition) in [9] was -6.04% (inactive). The activation in [10] was -3.86% (inactive).
